Inconclusive results are not listed. Calls of active or inactive are those of the source. Calls follow the shape of the dose curve; as a rule, active = well fitted cell-killing curve with a large enough effect; inconclusive = small, poorly fitted or top-dose-only effect; inactive = no such curve, though single readings can be large or run the other way.
assay: qHTS of pediatric cancer cell lines to identify multiple opportunities for drug repurposing: Primary screen for SJ-GBM2 cells (AID 1347091); details: SJ-GBM2 viability, CellTiter-Glo luminescence, 48 h; series mostly up to 46 µM; activity change, negative = cytotoxic: at the top concentration
From the text: Drug repurposing or repositioning has been offered as a strategy for drug development in oncology programs. This approach has special potential for childhood cancers and other rare or orphan diseases, where the expected return on new drug development has been a disincentive to pharmaceuticals.
In this project we exploit the poly-pharmacology of drugs to discover new indications via phenotypic screening of a panel of 19 well-characterized cell lines derived from solid tumors seen in children and adolescents. The goal is to identify approved drugs with previously unrecognized anticancer properties that has the potential to reveal new mechanisms and biological processes involved in carcinogenesis or drug resistance. We employed a titration-based paradigm (quantitative high-throughput screening or qHTS), where all compounds were tested at multiple concentrations for their effect on cell viability. Concentration-response curves (CRCs) were derived directly from the primary screen, and both potency and efficacy values were used to identify compounds with robust bioactivity profiles. We screened the NIH Chemical Genomics Center (NCGC) Pharmaceutical Collection (NPC) and Mechanism Interrogation Plate (MIPE) small molecule collections of approved and investigational compounds against these cell lines; and measured metabolically active cells after 48 hours of compound treatment as a proxy for cell viability.
Assay Submitter: Nathalia J. Martinez, National Center for Advancing Translational Sciences, National Institutes of Health, Rockville, MD, USA; email: natalia.martinez@nih.gov
[1] Shen, M et al. Quantitative high-throughput phenotypic screening of pediatric cancer cell lines identifies multiple opportunities for drug repurposing. Oncotarget 2017 Dec 19;9(4):4758-4772. PMID 29435139.
The cells were obtained from University of North Carolina (UNC), Pediatric Preclinical Testing Program (PPT), and Coriell Institute (CI).
qHTS cell viability assay:
Cells were assayed in growth media at a density of 500-1,000 cells/well. Five microliters of cells were dispensed into 1,536-well, white, solid-bottom, TC-treated plates (Greiner Bio One) using a multidrop dispenser and incubated at 37 degrees C, 5% CO2, under a humidified atmosphere for 5 hours. Twenty-three nanoliters of compounds and controls (neutral control DMSO or positive control bortezomib at final concentration of 2.3 µM) were subsequently transferred by Kalypsys pintool. For primary screens, the MIPE collection was tested at 11-point dilutions (final concentrations range from 0.78 nM to 46 µM) and the NPC collection at 8-point dilutions (final concentrations range from 0.59 nM to 46 µM). Compounds tested in follow-up screens were assayed at 11-point dilutions. Cells were incubated for 48 hours, followed by addition of 3 uL of CellTiter-Glo (Promega). After a 15 min incubation at room temperature, samples were analyzed for luminescence intensity using a ViewLux High-throughput CCD imager equipped with clear filters.
Potency is read from the fitted curve at half-maximal effect.

| SMILES | activity change, negative = cytotoxic | Potency |
| --- | --- | --- |
| Cc1cnc(NS(=O)(=O)c2ccc(N)cc2)nc1 | 13.5% (inactive) | – |
| CCCCCCOC(=O)NC(=N)c1ccc(NCc2nc3cc(C(=O)N(CCC(=O)OCC)c4ccccn4)ccc3n2C)cc1 | – | 21.1 µM (active) |
| COC(=O)c1cc(Cl)ccc1OC | 11.7% (inactive) | – |
| O=C(CCCCCCCCC#CI)Oc1ccccc1 | -4.73% (inactive) | – |
| CCN1CCN(C(=O)N[C@@H](C(=O)N[C@@H]2C(=O)N3[C@@H]2SC(C)(C)[C@H]3C(=O)O)c2ccccc2)C(=O)C1=O | 36.1% (inactive) | – |
| Cc1cccc(N(C)C(=S)Oc2ccc3c(c2)CCC3)c1 | -15.1% (inactive) | – |
| COc1cc(NS(=O)(=O)c2ccc(N)cc2)nc(C)n1 | 15.8% (inactive) | – |
| Nc1cccc2c(N)cccc12 | -8.06% [at 92.7 µM] (inactive) | – |
| CN1CC[C@H](c2c(O)cc(O)c3c(=O)cc(-c4ccccc4Cl)oc23)[C@H](O)C1 | – | 0.106 µM (active) |
| COC(=O)c1ccc(NC(C)=O)cc1OC | 28.8% (inactive) | – |
| Cc1[nH]cnc1-c1ccc(Cl)cc1 | 18.1% (inactive) | – |
| COc1cc(OC)nc(O[C@H](C(=O)O)C(OC)(c2ccccc2)c2ccccc2)n1 | 22.1% (inactive) | – |
| Cc1nc([N+](=O)[O-])cn1-c1ccc([N+](=O)[O-])cc1 | 29.1% (inactive) | – |
| Cc1c(N)cccc1C(F)(F)F | 16.5% (inactive) | – |
| C#Cc1ccc(-c2ccccc2F)cc1 | 15.3% (inactive) | – |
| Nc1ccc(C(=O)N2CC3CC(CN(Cc4ccccc4)C3)C2)cc1 | 22.5% (inactive) | – |
| CCOC(=O)[C@H](CCc1ccccc1)N[C@@H](C)C(=O)N(CC(=O)O)C1Cc2ccccc2C1 | 12.5% (inactive) | – |
| O=C(O)C1CCC1 | 18.1% (inactive) | – |
| C=CC[N+]1([C@H]2C[C@H]3[C@@H]4CC[C@H]5C[C@H](OC(C)=O)[C@@H](N6CCCCC6)C[C@]5(C)[C@H]4CC[C@]3(C)[C@H]2OC(=O)CC)CCCCC1 | 28.3% (inactive) | – |
| O=C(O)[C@H](O)[C@@H](O)[C@H](O[C@@H]1O[C@H](CO)[C@H](O)[C@H](O)[C@H]1O)[C@H](O)CO | 8.73% (inactive) | – |

| SMILES | activity change, negative = cytotoxic | Potency |
| --- | --- | --- |
| O=C(c1ccccc1)c1ccccc1 | 24.4% (inactive) | – |
| C[C@@H](O[C@H]1OCCN(Cc2n[nH]c(=O)[nH]2)[C@H]1c1ccc(F)cc1)c1cc(C(F)(F)F)cc(C(F)(F)F)c1 | – | 21.1 µM (active) |
| COc1cc2nc(Cl)nc(N)c2cc1OC | 22.9% (inactive) | – |
| CO/N=C(/C(=O)N[C@@H]1C(=O)N2C(C(=O)[O-])=C(C[n+]3ccn4ncccc43)CS[C@H]12)c1nsc(N)n1 | 24.2% (inactive) | – |
| Cc1ccc(C(=O)Oc2ccc(C(O)CNC(C)(C)C)cc2OC(=O)c2ccc(C)cc2)cc1 (stereo not given) | 17.1% (inactive) | – |
| CC(C)(C)C(O)/C=C/c1ccc2c(c1)OCO2 (stereo not given) | 0.671% (inactive) | – |
| O=C1NC(c2ccccc2)(c2ccccc2)C(=O)N1COP(=O)(O)O | 22.5% (inactive) | – |
| O=C1c2ccccc2CCc2ccccc21 | 26.6% (inactive) | – |
| C=CCOc1cc(Cl)ccc1C(=O)NCCN(CC)CC | -1.18% (inactive) | – |
| CCCCOCCOC(=O)c1cccnc1 | 23.1% (inactive) | – |
| CCCC(=O)O[C@]1(C(=O)COC(=O)CC)CC[C@H]2[C@@H]3CCC4=CC(=O)CC[C@]4(C)[C@H]3[C@@H](O)C[C@@]21C | 7.95% [at 16.1 µM] (inactive) | – |
| COc1ccc([C@@H]2Sc3ccccc3NC(=O)[C@@H]2O)cc1 | – | 7.5 µM (active) |
| COc1cc(/C=C/C(N)=O)cc(OC)c1OC | 35.5% (inactive) | – |
| CCOC(=O)C(=O)CCCCCCl | 9.01% (inactive) | – |
| CC(C)(C)c1ccc(C(=O)CCCCl)cc1 | 2.55% (inactive) | – |
| CCCc1c2oc(C(=O)O)cc(=O)c2cc2c(=O)cc(C(=O)O)n(CC)c12 | 22.2% (inactive) | – |
| CCOC(=O)c1ccc(OCCN2C[C@H](O)[C@@H](O)[C@H](O)[C@H]2CO)cc1 | 12.2% (inactive) | – |
| Cc1nc2n(c(=O)c1CCN1CCC(C(=O)c3ccc(F)cc3)CC1)CCS2 | -7.07% (inactive) | – |
| COC(=O)C1=C(C)NC(C)=C(C(=O)OCCc2ccc(N3CCN(C(c4ccccc4)c4ccccc4)CC3)cc2)C1c1cccc([N+](=O)[O-])c1 (stereo not given) | 7.96% (inactive) | – |
| COc1ccccc1OCC1CNC(=O)O1 (stereo not given) | 21.2% (inactive) | – |

From PubChem BioAssay (NCATS)
